# MOR-DOR inv ag = inverse agonist of human OPRM1-OPRD1 heterodimerization; P35372+P41143; inhibition, % at 9.3 µM; 340,000 tested, 0.21% active; cell-based MOR-DOR heterodimer luminescence, inverse agonism; in the data active means inhibition above about 22%, passing the limit was not always enough;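 further: 0% = cells with DMSO and 100% = wells without cells with DMSO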
# HTR5A ag ctr = activates human HTR5A in OPRM1-OPRD1 agonist counter-screen; P47898; HTR5A agonist assay, luminescence, cell-based; activation, % at 9.3 µM; 340,000 tested, 0.61% active; in the data active means activation mostly above about 9.5%, no sharp cut-off; inactive means mostly below about 7.6%;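 further: 0% = cells with vehicle only and 100% = reference agonist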
# Target sequence (P47898 whole entry, looked up): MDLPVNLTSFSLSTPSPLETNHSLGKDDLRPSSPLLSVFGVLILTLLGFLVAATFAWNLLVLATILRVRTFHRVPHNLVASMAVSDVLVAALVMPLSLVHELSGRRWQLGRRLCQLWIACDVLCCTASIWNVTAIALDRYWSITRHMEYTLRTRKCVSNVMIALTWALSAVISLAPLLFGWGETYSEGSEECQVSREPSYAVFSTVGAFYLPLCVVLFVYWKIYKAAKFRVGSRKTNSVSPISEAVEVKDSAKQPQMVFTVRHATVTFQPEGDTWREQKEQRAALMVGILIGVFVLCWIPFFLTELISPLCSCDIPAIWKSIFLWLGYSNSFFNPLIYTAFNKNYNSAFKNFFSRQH
# MOR-DOR ag-1 = agonists of human mu-delta opioid receptor heterodimerization; P35372+P41143; cells, OPRM1-OPRD1 heterodimerization, luminescence; activation, % at 9.3 µM; 340,000 tested, 0.3% active;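 further: 0% = vehicle-treated cells and 100% = reference agonist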
# HTR5A inv ctr = HTR5A inverse agonism, opioid heterodimer counter-screen; P47898; HTR5A cell line, luminescence; inhibition, % at 9.3 µM; 340,000 tested, 0.083% active; AID 504634; in the data active means inhibition mostly above about 23%, no sharp cut-off; inactive means mostly below about 18%;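 further: 0% = cells with DMSO and 100% = no-cell wells with DMSO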
# MOR-DOR ag-2 = promotes OPRM1-OPRD1 heterodimerization in HTR5A counter-screen. shares compounds with HTR5A ag ctr. U2OS counter-screen cells, complementation luminescence, 3 h. activation, % at 9.3 µM. 800 tested, 13% active. AID 504913
# HTR5A ag confirm = HTR5A (human) agonism, confirmation. activation, % at 9.3 µM. HTR5A agonist cell assay, luminescence. shares compounds with HTR5A ag ctr. 800 tested, 17% active; in the data active means activation above about 17%;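 further: 0% = cells with vehicle only and 100% = full reference agonist response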
# An asterisk follows results filed as active; / = no result shown. Most compounds without a hit are left out; they make up all but 1.1% or so of the library. Unless noted, no stated cut-off is given here; in the data, active means activation above about 18%; inactive means the rest.
SMILES,MOR-DOR inv ag,HTR5A ag ctr,MOR-DOR ag-1,HTR5A inv ctr,MOR-DOR ag-2,HTR5A ag confirm
S=C(Nc1ccc(Cl)cc1)c1nc2ccccc2s1,-12.2,-5.5,2.5,12.0,/,/
COc1cc(O)c(C(CCN2CCCCC2)c2ccc(N(C)C)cc2)c(OC)c1 (stereo not given),-2.9,25.8*,0.5,-75.5,45.5*,-4.8
CC(C)NC(=O)Nc1cccc2c1O[C@H](CN(C)S(C)(=O)=O)[C@@H](C)CN([C@H](C)CO)C2=O,12.1,5.8,-2.6,-21.6,/,/
COc1ccc(N(CC(=O)NCCSc2ccccn2)S(=O)(=O)c2ccccc2)c(OC)c1,-31.4,19.3*,3.9,-57.5,-0.1,20.8*
C=CCOc1cccc(C(=O)/C=C2/C(=O)Nc3ccccc32)c1,11.2,4.1,-2.5,-14.6,/,/
CCOC(=O)N1CCN(C(=O)CCC(=O)N2CCOc3ccc(C)cc32)CC1,8.2,20.9*,-1.7,-50.7,4.5,-2.3
Cc1ccc(NC(=O)C(C)OC(=O)c2n[nH]c3ccccc23)cc1 (stereo not given),9.1,-1.8,-1.7,-10.9,/,/
COc1ccc(CNC(=O)C2CCN(S(=O)(=O)c3ccccc3)CC2)cc1,5.6,20.7*,-1.1,-49.8,2.5,0.9
CCc1ccc(/C=C2\Oc3c(ccc(O)c3CN3CCN(CCO)CC3)C2=O)cc1,1.1,9.5,-0.2,9.6,/,/
C=CCN(C/C(=N\O)c1sc(C(=O)OCC)nc1C)c1cccc(Br)c1,-43.7,21.8*,7.5,-58.6,7.6,2.1
O=C(CSc1ncn[nH]1)Nc1ncc(C(F)(F)F)cc1Cl,2.6,1.9,-0.5,-4.9,/,/
CCOc1ccccc1OCC(=O)Nc1cc(C)on1,6.5,-8.7,-1.6,21.2,/,/
Cc1ccc(C(=O)N/C(=C\c2cccs2)C(=O)NCCc2c[nH]c3ccccc23)cc1,-13.0,15.2*,2.1,-45.6,19.9*,6.2
O=C(NC(=S)N1CCCCC1CO)c1cc(Br)ccc1Cl (stereo not given),8.4,3.1,-1.3,-9.5,/,/
O=C(Cn1cnc([N+](=O)[O-])n1)N/N=C/c1cc(Cl)ccc1O,-11.2,-0.2,2.2,14.9,/,/
COc1cc(/C=C2\N=C3CCCCCN3C2=O)ccc1O,6.8,3.0,-1.2,-2.7,/,/
CCOc1cccc(N2CCN(CCNC(=O)Nc3ccc(C)cc3)CC2)c1C,-7.5,15.4*,1.6,-52.4,5.9,20.2*
N#Cc1ccc(OCC(=O)N2CCN(c3ccc(C(F)(F)F)cn3)CC2)cc1,0.5,18.6*,-0.1,-5.7,-0.6,-2.0
Cc1nc2ccc(C(=O)Nc3ccccc3Cl)cc2s1,11.0,1.7,-2.1,5.8,/,/
CCOc1ccc(S(=O)(=O)N2CCNC(=O)C2)cc1,-0.3,20.4*,0.1,-56.6,-0.3,1.8
COc1ccc(C)cc1NC(=O)C1CCN(S(C)(=O)=O)CC1,2.9,-6.5,-0.6,23.0,/,/
CC(C)(C)c1cc(C(=O)NNC(=O)Nc2ccccc2)n(Cc2ccccc2)n1,-55.7,9.0,10.6,-4.9,/,/
CCCN(CC(=O)Nc1ccccc1OC)C(=O)CC1CCCC1,7.5,0.5,-1.9,-1.3,/,/
CC1CCCCC1NC(=O)CCNS(=O)(=O)c1ccc(Cl)cc1 (stereo not given),9.3,-0.8,-1.7,-13.6,/,/
Cc1ccc(S(=O)(=O)N(CC(=O)Nc2ccccc2)C(=O)N2CCN(C)CC2)cc1,-6.1,-3.8,0.9,9.9,/,/
SMILES,MOR-DOR inv ag,HTR5A ag ctr,MOR-DOR ag-1,HTR5A inv ctr,MOR-DOR ag-2,HTR5A ag confirm
CCCOn1nnnc1-c1ccccc1,-1.1,20.5*,0.2,-56.5,535.2*,2.6
Cc1cc(F)ccc1S(=O)(=O)N1CCCOC1CNC(=O)C(=O)NCCc1c[nH]c2ccccc12 (stereo not given),4.5,16.2*,-0.8,-74.9,42.8*,4.0
CS(=O)(=O)C1=C(O)C(=O)N(CCCC(=O)O)C1c1ccccc1F (stereo not given),0.7,16.5*,-0.1,-43.0,0.3,7.2
C/C(=N/NS(=O)(=O)c1ccc(Br)cc1)c1ccc(NC(=O)c2ccc(C)o2)cc1,5.5,17.1*,-1.3,-38.0,3.5,-3.3
Cc1cc(-c2nn(-c3ccccc3F)cc2CN2CCC(C(N)=O)CC2)c(C)s1,3.1,-1.1,-0.6,4.4,/,/
CCO[C@@H]1OC(C(=O)NCc2ccccc2)=C[C@H](c2ccc3c(c2)OCO3)[C@H]1CCCO,8.4,-1.2,-1.6,-26.3,/,/
CC(C)CC1Nc2ncnc(N3CCN(c4ccccc4)CC3)c2N(Cc2ccccc2)C1=O (stereo not given),-1.5,0.9,0.3,-2.7,/,/
O=C1c2cccnc2C(=O)N1CO,12.2,3.5,-2.9,5.0,/,/
Oc1c(Br)cc(Br)cc1CNc1cccc2cccnc12,-34.9,15.9*,6.8,-1.1,12.9,-3.4
Cc1cc(=O)n(C(C)Cc2ccccc2)n1C(C)Cc1ccccc1 (stereo not given),1.9,-4.1,-0.4,15.7,/,/
CCOC(=O)c1sc(N/N=C/c2cccc(C)c2)nc1C,-18.3,-0.5,3.2,-1.6,/,/
Cc1ccc2nc3c(c(Nc4ccc5c(c4)OCCO5)c2c1)CCC3,9.5,41.4*,-1.8,-190.1,1.6,59.5*
CC(=O)c1cc2c(cc1NC(=O)CCc1c(C)nc3ncnn3c1C)OCO2,16.0,-2.2,-4.0,5.6,/,/
O=C(NCCc1c[nH]c2ccccc12)/C(=C\c1cccnc1)NC(=O)c1ccccc1Br,10.1,21.7*,-1.9,-37.0,0.3,2.2
Cc1onc(-c2ccccc2Cl)c1C(=O)NCCN1Cc2ccccc2C1=O,-12.0,29.2*,1.9,-76.6,0.3,-2.5
Cc1cc(/C=C(\C#N)C(=O)NCCc2c[nH]c3ccccc23)c(C)n1C,6.7,66.2*,-1.3,-172.3,-1.2,-4.6
CCCc1cc(=O)oc2cc(OCC(=O)NCCc3c[nH]c4ccccc34)ccc12,-67.1,18.8*,13.3,4.6,225.9*,56.2*
COc1ccc2c(c1)CC/C2=N\OC(=O)c1ccccc1C,-10.8,5.3,2.1,-2.9,/,/
O=C(CNc1ccc(F)cc1)N/N=C1\CCCc2ccccc21,-28.4,15.9*,5.0,-41.6,8.4,17.1*
O=C(Nc1ccccc1C(=O)O)c1ccc2ccccc2n1,12.6,25.7*,-2.5,-66.3,51.8*,2.5
COc1ccc(CCNC(=O)CSc2nnc3ccc(-c4ccccn4)nn23)cc1,2.9,-2.4,-0.5,7.2,/,/
COc1ccc(C(=O)NC2CCCCCC2)cc1S(=O)(=O)Nc1ccc(Br)cc1,-3.8,14.6*,0.8,-39.0,1.4,5.4
CC(=O)N1CCc2c(sc(NC(=O)C3CC3)c2-c2nc3ccccc3s2)C1,10.9,16.1*,-1.9,-47.1,2.3,0.6
CC1=CC(C)(C)N2C(=O)C3(NCCc4c3[nH]c3ccccc43)c3cc(C)cc1c32 (stereo not given),-13.3,16.1*,2.5,-23.8,32.2*,5.7
CC1CCC(NC(=O)c2cc(S(=O)(=O)N(C)C)ccc2N2CCCC2)CC1 (stereo not given),11.2,3.7,-2.1,-9.1,/,/
